# Measurements reported in ChEMBL document CHEMBL3433997, “St. Jude Leishmania screening dataset” (2016).
# Experiments:
# Assay type in all cases: functional
# [1] = molecular target: Solute carrier family 2, facilitated glucose transporter member 1 (Homo sapiens) (UniProt P11166); assay: ST_JUDE_LEISH: Cytotoxicity at 2uM final concentration against transgenic Leishmania Mexicana promastigotes LmGLUT1 that are glucose transport deficient and complemented with the human glucose transporter GLUT1. Activity is measured by DNA content using SYBR green in vitro
# Chain of Solute carrier family 2, facilitated glucose transporter member 1 (Homo sapiens) (P11166 whole entry): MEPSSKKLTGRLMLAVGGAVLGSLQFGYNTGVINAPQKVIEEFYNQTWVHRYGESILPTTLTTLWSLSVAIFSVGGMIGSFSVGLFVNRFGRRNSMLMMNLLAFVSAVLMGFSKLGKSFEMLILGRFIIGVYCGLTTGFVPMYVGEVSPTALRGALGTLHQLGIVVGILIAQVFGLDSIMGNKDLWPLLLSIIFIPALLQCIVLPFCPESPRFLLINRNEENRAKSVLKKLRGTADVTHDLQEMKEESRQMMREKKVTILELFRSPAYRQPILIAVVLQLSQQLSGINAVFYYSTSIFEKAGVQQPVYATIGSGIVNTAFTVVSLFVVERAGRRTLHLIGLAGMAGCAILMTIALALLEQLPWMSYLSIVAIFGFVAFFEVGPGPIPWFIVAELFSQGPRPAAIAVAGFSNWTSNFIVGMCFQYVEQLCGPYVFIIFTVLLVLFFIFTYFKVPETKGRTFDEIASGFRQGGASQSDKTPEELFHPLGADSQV
# [2] = molecular target: Hexose transporter 1 (Plasmodium falciparum) (UniProt O97467); assay: ST_JUDE_LEISH: Cytotoxicity at 2uM final concentration against transgenic Leishmania Mexicana promastigotes LmPfHT that are glucose transport deficient and complemented with the Plasmodium falciparum hexose transporter. Activity is measured by DNA content using SYBR green in vitro
# [3] = molecular target: Glucose transporter (Leishmania mexicana) (UniProt O61059); assay: ST_JUDE_LEISH: Cytotoxicity at 2uM final concentration against transgenic Leishmania Mexicana promastigotes LmGT2 that are glucose transport deficient and complemented with the L. Mexicana glucose transporter 2. Activity is measured by DNA content using SYBR green in vitro
SMILES,inhibition [1] [%],inhibition [2] [%],inhibition [3] [%]
CC1CCN(Cc2ccc(NC(=O)c3cc4ccc5cccnc5c4[nH]3)cc2)CC1,7.7,7.81,7.77
O=C(Nc1cccc(CN2CCCN(Cc3ncc[nH]3)CC2)c1)c1ccc(Cl)c(Cl)c1,2.9,3.94,5.79
Cc1cc(=NN=Cc2ccccc2)c2cc(F)ccc2[nH]1,4.17,0.79,6.79
COCCN(C)CCCOc1cc2c(cc1OC)ncn2-c1cc(OCc2ccccc2C(F)(F)F)c(C(N)=O)s1,2.27,4.55,1.49
O=C(/C=C/c1ccc(Cl)c(Cl)c1)NCCCCCN1CCCC(CNS(=O)(=O)c2ccc(F)cc2)C1 (stereo unspecified),-1.15,-0.91,1.39
CCOC(=O)c1ccc(NC(=O)c2ccccc2C(=O)O)cc1,0.53,1.23,-0.02
CN1CCCC(CN2CCN(Cc3cccc(-c4ccc(-c5nc6cc(C(F)(F)F)ccc6[nH]5)cc4)c3)CC2)C1 (stereo unspecified),1.06,0.64,1.86
COc1cccc(NC(=O)Nc2ccc(Nc3nc(C)cc(N(C)C)n3)cc2)c1,2.46,1.22,-4.92
c1ccc2c(CNCCCN3CCN(CCCNCc4c5ccccc5cc5ccccc45)CC3)c3ccccc3cc2c1,10.3,4,0.34
COc1cc(Nc2nccc(-c3c(-c4cccc(NC(=O)c5c(F)cccc5F)c4)nn4ncccc34)n2)cc(OC)c1OC,12.1,16.6,6.39
CN(c1ccc2c(c1)nc(Nc1cc(C(C)(C)C)on1)n2C)c1ccnc(Nc2ccc(CS(C)(=O)=O)cc2)n1,-1.02,0.41,-1.74
COc1ccc(CN2CCCN(Cc3cccc(NC(=O)c4cc5ccccc5s4)c3)CC2)cc1,0.39,-0.1,-1.39
